“And” between values parts separate entries of the source, which are not always exact repeats. Equal entries are not always repeated. Compounds without any hit were thinned out: in the full panel of roughly 79,000, 15% have a hit. Rule as the data show it: active = growth inhibition above about 70%; inactive = the rest.
How the values were obtained:
[1] = NCI Yeast Anticancer Drug Screen. Data for the rad50 strain (AID 155);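 also: 0% = growth of vehicle-only cultures of the same strain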; conditions: S. cerevisiae rad50 strain growth inhibition; at 50.0 µM; active compounds read high
In short: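 Vehicle-treated cultures provide the reference for the growth inhibition reported for compound-exposed, repair-deficient yeast.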

[2] = NCI Yeast Anticancer Drug Screen. Data for the mec2-1 strain (AID 157); conditions: S. cerevisiae mec2-1 strain, at 50.0 µM, active compounds read high
In short: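 mec2-1 yeast strain, carrying an alteration in DNA damage repair or cell cycle control, was exposed to compounds; growth inhibition was measured relative to vehicle-treated controls.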

[3] = NCI Yeast Anticancer Drug Screen. Data for the sgs1 mgt1 strain (AID 161);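 also: 0% = growth of cultures given vehicle only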; conditions: S. cerevisiae sgs1 mgt1 strain, at 50.0 µM, active compounds read high
In short: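 Percent growth inhibition was derived by comparing compound-exposed mutant yeast with vehicle-exposed cultures. The strain carries alterations in DNA damage repair.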

[4] = NCI Yeast Anticancer Drug Screen. Data for the cln2 rad14 strain (AID 165);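 also: 0% = growth equal to vehicle treated cultures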; conditions: S. cerevisiae cln2 rad14 strain, at 50.0 µM, active compounds read high
In short: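 Yeast carrying cln2 and rad14 alterations (cell cycle control and DNA damage repair) were exposed to compounds. Growth inhibition was measured against vehicle-treated controls.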

[5] = NCI Yeast Anticancer Drug Screen. Data for the bub3 strain (AID 167); conditions: S. cerevisiae bub3 mutant strain, at 50.0 µM, active compounds read high
In short: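 Mutant yeast screening strain plus compound; vehicle-treated cultures serve as the 0% inhibition reference.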

[6] = NCI Yeast Anticancer Drug Screen. Data for the mlh1 rad18 strain (AID 175); conditions: S. cerevisiae mlh1 rad18 strain growth inhibition; at 50.0 µM; active compounds read high
In short: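 Growth inhibition of the yeast strain was measured after compound exposure and expressed relative to vehicle-treated controls. The strain carries defined defects in DNA damage repair.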

Measured: growth inhibition

CCC(C)C(N)C(=O)O (configuration not stated)
inactive: [1] -39.2% and 2.9% | [2] -31.7% and -21.1% | [3] -17.4% and -2.15% | [4] -29.3% and 5.4% | [5] -14.1% and 4.05% | [6] -28.9% and 5.5%

Nc1ccc(S(=O)(=O)Nc2cnc3ccccc3n2)cc1
inactive: [1] -11.1% and -2.05% | [2] -1.95% and -1.25% | [3] 2.25% and -5.9% | [4] -20.2% and -30.1% | [5] -11.2% and -10.6% | [6] -4.45% and -6.45%

NC1CCCCCCC1
inactive: [1] 4.85% and 5.55% | [2] -4.95% and 2.2% | [3] 0.75% and 3.8% | [4] -4.2% and 1% | [5] 9.85% and 3.6% | [6] 0.55% and 2.7%

O=C(O)C1CCCC2C(O)CCC(=O)C12 (configuration not stated)
inactive: [1] -23.5% and -14.2% | [2] -16.3% and -6.8% | [3] -12.7% and -5.6% | [4] -5.45% and 4.25% | [5] -12.9% and -5.9% | [6] -29.4% and -32%

CC(=O)OCC(OC(C)=O)C(OC(C)=O)C(OC(C)=O)C(COC(=O)c1ccccc1)OC(=O)c1ccccc1 (configuration not stated)
inactive: [1] 4.35% and 18.9% | [2] -3.75% and 5.75% | [3] -10.6% and -4.1% | [4] -21.1% and 3.7% | [5] 4.35% and -0.35% | [6] 2.15% and 10.3%

COC1OC(COC(=O)c2ccc([N+](=O)[O-])cc2)C2OC12 (configuration not stated)
inactive: [1] 7.6% and -6.95% | [2] -7.95% and -1% | [3] 8.7% and 1.4% | [4] 17.2% and 28.4% | [5] 27.2% and -2.85% | [6] 7.95% and 8.15%

COc1ccc2c(=O)oc3c(OC)cc(CCN(C)C)c4c(=O)oc1c2c34
inactive: [1] 62.9% and -8.15% | [2] -0.55% and -23.4% | [3] 0.35% and -57.6% | [4] 4.3% and -24.4% | [5] 20.2% and -43.8% | [6] 25.4% and -30.3%

Nc1nc(N)c2ncn(C3OC(CO)C(OC4OC(CO)C(O)C(O)C4O)C(O)C3O)c2n1 (configuration not stated)
inactive: [1] -0.55% and -12.2% | [2] 12.8% and 7.45% | [3] 2.45% and -27.6% | [4] -2.65% and -19.2% | [5] 1.8% and -17.8% | [6] 22.3% and -10.3%

COc1ccc(C(O)C(NCCO)c2ccc(OC)cc2)cc1 (configuration not stated)
inactive: [1] 8.85% and -3.55% | [2] 12.8% and -7.35% | [3] 42.7% and -3.7% | [4] -37.6% and -16.8% | [5] -2.25% and 0.05% | [6] 15.7% and -28.1%

CC1=NN(c2ccc([N+](=O)[O-])cc2)C(=O)C1[N+](=O)[O-] (configuration not stated) (tested in a mixture with another compound)
inactive: [1] 20.1% and 26.6% | [2] 1.95% and 2.9% | [3] 12.3% and 34.4% | [4] 14.8% and 13.1% | [5] -1.75% and -1.25% | [6] 3.35% and 12.8%

O=C(OCC(OC(=O)c1ccccc1)C(OC(=O)c1ccccc1)c1cnn(-c2ccccc2)n1)c1ccccc1 (configuration not stated)
inactive: [1] -24.1% and 4.05% | [2] 4.1% and 15.4% | [3] -34.4% and -11.9% | [4] -35% and -15.7% | [5] -10.8% and -1.55% | [6] -4.25% and 17.6%

Cn1c(=O)c2[nH]cnc2n(C)c1=O
inactive: [1] 4.5% and 10.1% | [2] -16.1% and 2.3% | [3] -35.5% and -20.8% | [4] -23.8% and -9.25% | [5] -3.95% and -2.2% | [6] 19.1% and 2.8%

CCCC(=O)Oc1ccccc1C(C)C
inactive: [1] 12.5% and 2.75% | [2] 11.9% and -21.8% | [3] 11% and -5.25% | [4] 14.1% and -8.9% | [5] 6.8% and -0.15% | [6] 1.65% and -19.6%

CC(CCC(=O)O)C(=O)O (configuration not stated)
inactive: [1] -16% and 17.4% | [2] -7.65% and -15.8% | [3] -8.6% and -4.6% | [4] -5.7% and 0.25% | [5] 4.95% and 11.3% | [6] -8.5% and 9.8%

CC1OC(n2cnc3c(N)ncnc32)C(O)C1O (configuration not stated)
inactive: [1] -3.75% and 14.4% | [2] 8.1% and -3.35% | [3] 2.5% and -12.4% | [4] -53.2% and 5.3% | [5] 0.85% and -1% | [6] -0.4% and -13.8%

C/C=C(\Br)C(=O)O
inactive: [1] -8.1% and 24.1% | [2] -10.7% and -5.4% | [3] 1.7% and 0.25% | [4] -10.1% and -19.2% | [5] -15.1% and 5.8% | [6] 9.25% and 12.8%

CC1CC(=O)C2CC1C2(C)C (configuration not stated)
inactive: [1] 18% and 27.3% | [2] -9.05% and 0.3% | [3] -2.15% and 11.7% | [4] -0.85% and 12.1% | [5] 6% and 14.1% | [6] -6.1% and 23.9%
